This note sets out measurements from PubChem BioAssay (NCATS).

The structures appear in SMILES notation. Values without a mark were called inactive. Inconclusive results are not listed. Active and inactive are the calls of the source. Unless noted, calls come from the whole dose curve; as a rule, active = well fitted curve in the direction sought with a large enough effect; inconclusive = small, poorly fitted or top-dose-only effect, or another doubt; inactive = no such curve, though single readings can be large; an effect the other way counts as inactive or inconclusive.

Assay [1] is described as follows: Cell Viability - BJ (AID 421; calls by dose curve;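 note: potency is the fitted concentration of half-maximal effect; cells exposed to compound for 40 hours at 37 °C before readout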). To be noted: BJ fibroblast viability, qHTS. In outline: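 Luminescent ATP signal (CellTiter-Glo, 20 min at room temperature) served as the read-out of viable BJ cells after 40 hours of compound treatment. Responses were scaled between DMSO and 100 uM tamoxifen, and AC50 values were obtained by Hill modeling.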
(Quantitative high-throughput screening tests each substance at several concentrations.)

Assay [2] is described as follows: Cell Viability - Jurkat (AID 426;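 active = dose-dependent loss of cell ATP signal giving a full or clear fitted curve, ranked by lower potency value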;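 note: potency is the fitted concentration of half-maximal effect; cells exposed to compound for 40 hours at 37 °C before ATP read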). Conditions: qHTS. In outline:
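Seed 5000 Jurkat E6-1 cells/well; add compound; incubate 40 hr at 37 °C; add CellTiter-Glo; wait 20 min at room temperature; read luminescence. Fit concentration-response with Hill equation for AC50.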

Assay [3] is described as follows: Cell Viability - Hek293 (AID 427;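 active = compounds whose dose-response curve shows a full or clear partial loss of cell viability, called from curve shape rather than a numeric limit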;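 note: potency is the fitted concentration of half-maximal effect; cells exposed to compound for 40 hours at 37 °C before reading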). To be noted: qHTS. In outline:
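Luminescent ATP read-out (CellTiter-Glo, 20 min RT) after 40 hr compound exposure at 37 °C in complete medium. Signal normalized to DMSO (basal) and 100 uM tamoxifen (100% inhibition); concentration-response fitted with the standard Hill equation to give AC50.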

Assay [4] is described as follows: Cell Viability - HepG2 (AID 433; calls by dose curve;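 note: potency is the fitted concentration of half-maximal effect; potency for ATP loss meaning cytotoxicity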). To be noted: qHTS. Put shortly:
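HepG2 hepatocellular carcinoma cells (1500/well) were treated with compounds for 40 h at 37 °C in complete medium; intracellular ATP was read by CellTiter-Glo luminescence. Data were normalized to DMSO and 100 uM tamoxifen, and AC50 came from Hill fits.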

Assay [5] can be described thus: Cell Viability - MRC5 (AID 434; calls by dose curve;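 note: potency is the fitted concentration of half-maximal effect; potency reflects cytotoxicity seen as loss of intracellular ATP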). To be noted: MRC5 lung fibroblast viability, qHTS. Put shortly:
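MRC5 normal human lung fibroblasts (1500/well) were treated with compounds for 40 hr at 37 °C in complete medium, and viable cells were measured as intracellular ATP by CellTiter-Glo luminescence. AC50 came from Hill fits, normalized to DMSO and 100 uM tamoxifen.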

Assay [6] can be described thus: Cell Viability - SK-N-SH (AID 435; calls by dose curve;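 note: potency is the fitted concentration of half-maximal effect; compound exposure lasted 40 h at 37 °C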). Conditions: SK-N-SH neuroblastoma cell viability qHTS. Put shortly: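 SK-N-SH human neuroblastoma cells (1500/well) were exposed to compounds in complete medium for 40 h at 37 °C, and intracellular ATP was then measured by CellTiter-Glo luminescence. AC50 was taken from Hill fits, normalized to DMSO and 100 uM tamoxifen.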
Assay [7] deals with Mitogen-activated protein kinase 10 (Mus musculus) (UniProt Q61831). Briefly: JNK3 AlphaScreen Assay (AID 530; active = well fitted curve in either direction with a large enough effect, not every such curve was filed as active;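 note: kinase came from lysate of stimulated human HepG2 cells; % is set by controls: 0 for no effect and ±100 for the full control effect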). Conditions: JNK3 lysate, c-Jun phosphorylation; series mostly up to 57.1 µM. Put shortly: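 JNK3 came from HepG2 lysates pre-activated with IL-1beta and TNF-alpha and phosphorylated biotinylated GST-cJun (1-79) at 10 uM ATP, pH 7.6, room temperature. Compounds were titrated. AlphaScreen signal used anti-phospho-cJun (Ser73) antibody.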
For orientation: In Alpha technology, singlet oxygen from a donor bead excites a nearby acceptor bead.

Assay [8] can be described thus: Cell Viability - N2a (AID 540).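 Note: plate controls were DMSO alone for no effect and tamoxifen control for full effect; nearly all actives have a fitted effect of over 45% in size.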 To be noted: N2a mouse neuroblastoma cell viability; activity change, negative = cytotoxicity: at 92.2 µM (top of the series). In outline: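 First, 1500 N2a cells per well incubate 5 hr at 37 °C; next, compounds are added and incubated 40 hr at 37 °C; finally CellTiter-Glo is added and luminescence read after 20 min, with AC50 derived by Hill modeling.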

A short description of assay [9]: Cell Viability - NIH 3T3 (AID 541).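 For activity change, negative = cytotoxicity: plate controls were DMSO alone for no effect and tamoxifen positive control for full effect.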 Note: nearly all actives have a fitted effect of over 25% in size. Note: potency is the fitted concentration of half-maximal effect. Conditions: NIH 3T3 cell viability, qHTS; activity change, negative = cytotoxicity: at 92.2 µM (top of the series). Put shortly:
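AC50 values reflect concentration-dependent loss of intracellular ATP in NIH 3T3 cells after 40 hr treatment in complete culture medium, quantified by luciferase-based luminescence.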

A short description of assay [10]: Cell Viability - HUV-EC-C (AID 542). Note: % is set by controls: 0 for no effect and ±100 for the full control effect; nearly all actives have a fitted effect of over 35% in size. To be noted: HUV-EC-C endothelial cell viability, qHTS; series mostly up to 92.2 µM. In outline: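 Decrease in cellular ATP, quantified by luciferase luminescence, reflects toxicity in normal human vascular endothelial HUV-EC-C cells given compound for 40 hr in complete culture medium. Values are AC50s from concentration-response curves.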

Assay [11] in a line: Cell Viability - H-4-II-E (AID 543). Note: % is set by controls: 0 for no effect and ±100 for the full control effect; nearly all actives have a fitted effect of over 35% in size. To be noted: H-4-II-E rat hepatoma viability; series mostly up to 92.2 µM. Put shortly:
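Here, cytotoxicity is measured in the rat hepatoma line H-4-II-E as loss of intracellular ATP after 40 hr compound treatment, detected by luciferase luminescence.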

Assay [12] is described as follows: Cell Viability - Renal Proximal Tubule (AID 545). Note: nearly all actives have a fitted effect of over 40% in size. To be noted: renal proximal tubule cells viability, primary cells of rat origin; series mostly up to 91.7 µM. In outline:
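Primary rat renal proximal tubule cells (1000/well) were treated with compounds for 40 hr at 37 °C in complete medium. Intracellular ATP was measured by CellTiter-Glo luminescence, and AC50 values came from Hill-equation fits of concentration-response data.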

A short description of assay [13]: Cell Viability - Mesenchymal (AID 546).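 Note: cells exposed to compound for 40 hours before reading.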 Conditions: mesenchymal cells viability, qHTS; series mostly up to 91.7 µM. Put shortly:
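Normal human renal glomerulus-derived kidney mesenchymal cells, 1000 per well in complete medium, were treated with compounds for 40 hr at 37 °C. Viability was read as intracellular ATP by CellTiter-Glo luminescence; AC50 values came from Hill-equation fits of qHTS concentration-response data.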

The nature of assay [14]: Cellular Toxicity (caspase-3) HepG2 (AID 654).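 Note: cells exposed to compound for 16 hours before reading; 0% = DMSO alone and 100% = caspase signal from 100 µM tamoxifen.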 To be noted: HepG2 caspase-3 activation, luminescence; series mostly up to 92.2 µM. Put shortly:
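qHTS, HepG2, 1500 cells/well, complete medium; cpd 16 h 37 °C; Caspase-Glo 3/7, 20 min RT; lum. Norm: DMSO vs 100 uM tamoxifen; AC50 Hill fit.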

The nature of assay [15]: Cellular Toxicity (caspase-3) Jurkat (AID 655).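 Note: cells exposed to compound for 16 h at 37 °C before reading.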 To be noted: Jurkat caspase-3 activation, luminescence; caspase-3 activation: at 92.2 µM (top of the series), DMSO = 0%, tamoxifen = 100%. Put shortly:
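Jurkat cells (5000/well) in complete medium were treated with compounds for 16 hr at 37 °C, then Caspase-Glo 3/7 luminescence was read after 20 min at room temperature. Data normalized to DMSO (basal) and 100 uM tamoxifen (100%); AC50 from Hill fit.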

Assay [16] in a line: Cellular Toxicity (caspase-3) HUV-EC-C (AID 656). To be noted: HUV-EC-C cells, caspase-3 activation (apoptosis), vehicle = 0, 100 µM tamoxifen = 100%; series mostly up to 92.2 µM. In outline:
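HUV-EC-C endothelial cells, 1000/well, were pre-incubated 5 hr at 37°C, then exposed to compounds for 16 hr at 37°C. Caspase-Glo 3/7 luminescence was read after 20 min at room temperature. AC50 came from Hill fits, normalized to DMSO and 100 uM tamoxifen.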

Assay [17] is described as follows: Cellular Toxicity (caspase-3) SHSY5Y (AID 657). Conditions: SH-SY5Y caspase-3 activation, DMSO zero, 10 µM staurosporine = 100%; series mostly up to 91.7 µM. In outline: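 SH-SY5Y human neuroblastoma cells (1500/well) were treated with compounds for 16 h at 37 °C, then Caspase-Glo 3/7 luminescence was read after 1 h at room temperature. Data normalized to DMSO and 10 uM staurosporine; AC50 from Hill fits.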

Assay [18] is described as follows: Cellular Toxicity (caspase-3) BJ (AID 658). To be noted: BJ fibroblasts, luminescence, normalized: DMSO 0%, staurosporine 100%; series mostly up to 91.7 µM. In outline:
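Luminescent aminoluciferin-substrate cleavage reports caspase 3/7 activity in normal human BJ fibroblasts after 16 hr compound exposure at 37 °C. Normalized to DMSO (basal) and 10 uM staurosporine (100%); AC50 from Hill fit of concentration-response.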

Assay [19] is described as follows: Cellular Toxicity (caspase-3) MRC-5 (AID 659). To be noted: MRC-5 cells, luminescence, normalized: DMSO 0%, 10 µM staurosporine 100%; series mostly up to 91.7 µM. In outline: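 Luminescence from caspase-cleaved aminoluciferin substrate (Caspase-Glo 3/7, 1 hr RT) reports caspase 3/7 activity in MRC-5 lung fibroblasts after 16 hr compound exposure. Normalized to DMSO basal and 10 uM staurosporine as 100%; AC50 from Hill fits.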

Assay [20] in a line: Cell Viability - SH-SY5Y (AID 544). Note: nearly all actives have a fitted effect of over 55% in size. Conditions: SH-SY5Y neuroblastoma cell viability; viability change, negative = cytotoxic: at 92.2 µM (top of the series). In outline: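 Cytotoxicity is scored as a concentration-dependent fall in intracellular ATP in human SH-SY5Y cells treated 40 hr in complete culture medium. Potency is expressed as AC50 from a Hill equation fit.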

Regarding `CC(C)(C)OCC1CO1` (configuration not stated), the Potency in assay [1], in [2], in assay [3], in assay [4], in assay [5] and in assay [6] was above 92 µM throughout. For the same molecule, the result in assay [7], in [16] and in [17] was inactive. The activity change, negative = cytotoxicity in assay [8] is 3.76%. The Potency result in [9], in [10], in assay [11], in assay [12], in [13] and in [14] was “inactive” throughout. Also, the caspase-3 activation in assay [15] is 0.113%.

On to `N#CC1(O)CCCCC1`, for which the Potency in assay [1], in [2], in [3], in assay [4], in assay [5] and in assay [6] was above 92 µM each time. In addition, the molecule was classed as inactive in assay [7], in [16], in [17], in assay [18] and in assay [19]. In assay [8], the activity change, negative = cytotoxicity is 14.1%. The Potency entry in assay [9], in [10], in assay [11], in [12], in assay [13] and in assay [14] was “inactive” each time. Besides, in [15], the caspase-3 activation was 1.9%.

Regarding `O=C(O)c1ccc(C(=O)O)cc1`, the Potency in assay [1], in [2], in assay [3], in [4], in [5] and in assay [6] was above 92 µM in each case. Besides, the outcome in assay [7], in assay [16], in assay [17], in assay [18] and in [19] was inactive. Also, in assay [8], the activity change, negative = cytotoxicity was 0.102%. Besides, the Potency result in [9], in assay [10], in assay [11], in [20], in [12] and in assay [14] was “inactive” in each case. The caspase-3 activation in [15] is 1.28%.

Turning to `CCN(C(=O)N(CC)c1ccccc1)c1ccccc1`, the Potency in assay [1], in assay [2], in [3], in assay [4], in assay [5] and in [6] was above 92 µM in each case. The Potency in assay [9] was 7.94 µM (active). Further, the result in assay [7], in assay [16], in assay [17] and in assay [19] was inactive. Moreover, the activity change, negative = cytotoxicity in assay [8] was -13.7%. The Potency result in assay [10], in assay [11], in assay [20] and in assay [14] was “inactive” throughout.

For the molecule `Nc1ccc(F)cc1F`, the Potency in [1], in assay [2], in assay [3], in [4], in assay [5] and in assay [6] was above 92 µM each time. The call in assay [7], in assay [16], in assay [17], in assay [18] and in assay [19] was inactive. Also, the activity change, negative = cytotoxicity in assay [8] was -8.92%. The Potency entry in [9], in [10], in assay [11], in [20], in assay [12] and in assay [14] was “inactive” throughout. Moreover, the caspase-3 activation in assay [15] was 1.31%.

In the case of `COC(=O)CS`, the Potency in assay [1], in assay [2], in assay [3], in assay [4], in assay [5] and in [6] was above 92 µM in each case. The molecule was called inactive in assay [7], in [16], in assay [17] and in assay [19]. Besides, in assay [8], the activity change, negative = cytotoxicity was -8.95%. Moreover, the Potency entry in assay [9], in [10], in assay [11], in assay [20] and in assay [12] was “inactive” each time. In addition, the caspase-3 activation in assay [15] was -2.15%.
